Source: PubChem BioAssay (National Center for Advancing Translational Sciences (NCATS))
An excerpt weighted towards active compounds, which were near 7.4% of everything screened.
SMN2 splice up = qHTS Assay for Enhancers of SMN2 Splice Variant Expression; 210,000 tested, 2.8% active; Potency, µM (top dose mostly 46.1 µM), for the others: at the highest dose activity change, positive = activation, most hits filed as activators; HEK293 SMN2-luciferase splicing reporter, luminescence, 30-36 h; note: % of control where 0% means no effect; nearly all actives have a fitted effect of over 55% in size
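HEK293 cells carry an SMN2 […]–luciferase reporter in which exon 7 inclusion puts luciferase in frame. Cells were plated 10-12 h before compound addition, then incubated 30-36 h at 37C. ONE-Glo luminescence was read; sodium butyrate at 4.5 mM final served as control.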
Rab9 prom act = qHTS Assay for Rab9 Promoter Activators; Huh7 Rab9 promoter-luciferase reporter, luminescence, 24 h; Potency, µM (doses to about 9.22 µM), for inactives: top-dose activation, negative = inhibition, actives largely listed as activators; 320,000 tested, 2.8% active; note: % of control where 0% means no effect; nearly all actives have a fitted effect of over 60% in size
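Stable Rab9-luc Huh7, 1500 cells/well, 2 h settle; cmpd in DMSO, 24 h, 37 °C/5% CO2; luciferase reagent 10 min RT; luminescence.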
NPC1 promoter act = qHTS Assay for NPC1 Promoter Activators. Huh7 NPC1 promoter luciferase reporter, 24 h. Potency, µM (highest dose often 9.22 µM), for inactives: top-dose activation, actives largely listed as activators. 320,000 tested, 2.4% active; note: % of control where 0% means no effect; nearly all actives have a fitted effect of over 60% in size
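Luminescence from an NPC1 promoter-driven luciferase reporter in stably transfected Huh7 cells was measured after 24 h compound treatment at 37 °C, followed by 10 min ambient incubation with luciferase detection reagent.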
FLuc modulator = qHTS profiling assay for firefly luciferase inhibitor/activator using purifed enzyme and Km concentrations of substrates (counterscreen for miR-21 project); Luciferin 4-monooxygenase (Photinus pyralis), P08659; purified FLuc, Km substrates, luminescence inhibition; Potency, µM (top dose mostly 57.5 µM), inactives show top-dose activity change, negative = inhibition, usual class: inhibitors; 360,000 tested, 6.9% active;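 note: plate controls were vehicle for no effect and reference inhibitor for full effect; nearly all actives have a fitted effect of over 55% in size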
Target sequence (P08659 whole entry, looked up): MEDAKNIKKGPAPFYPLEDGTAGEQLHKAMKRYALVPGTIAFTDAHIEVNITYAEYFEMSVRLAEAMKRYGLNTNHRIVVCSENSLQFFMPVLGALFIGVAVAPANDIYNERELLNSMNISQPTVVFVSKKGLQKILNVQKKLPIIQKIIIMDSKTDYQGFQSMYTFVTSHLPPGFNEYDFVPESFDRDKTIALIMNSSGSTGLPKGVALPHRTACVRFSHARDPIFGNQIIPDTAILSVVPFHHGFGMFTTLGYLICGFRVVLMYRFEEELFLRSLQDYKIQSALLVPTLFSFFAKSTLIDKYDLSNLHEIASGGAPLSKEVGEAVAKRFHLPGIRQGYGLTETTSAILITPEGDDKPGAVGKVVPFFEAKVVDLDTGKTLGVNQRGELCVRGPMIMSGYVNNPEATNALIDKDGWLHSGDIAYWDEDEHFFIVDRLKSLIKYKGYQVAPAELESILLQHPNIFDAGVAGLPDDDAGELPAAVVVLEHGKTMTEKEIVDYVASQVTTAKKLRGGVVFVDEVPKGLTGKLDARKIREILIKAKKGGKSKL
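Purified P. pyralis luciferase (10nM final) with 10uM D-luciferin and 10uM ATP (Km levels) in 50mM Tris acetate pH 7.5, 10mM Mg acetate, 0.01% Tween-20, 0.05% BSA; qHTS 6-point titration, ~60 µM downward; luminescence read.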
ELG1 genotox = qHTS screen for small molecules that induce genotoxicity in human embryonic kidney (HEK293T) cells expressing luciferase-tagged ELG1; HEK293T ELG1-luciferase reporter, luminescence, 16 h; Potency, µM (series often up to 46 µM), for the others: at the highest dose activity change, positive = activation, usual class: activators; 330,000 tested, 1.3% active; AID 504466, 2011; note: % of control where 0% means no effect; nearly all actives have a fitted effect of over 60% in size
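Cells (2,000/well) expressing the ELG1-luciferase fusion are dosed by pin tool and kept 16 hr at 37 °C, 5% CO2. Signal comes from ONE-Glo luciferase reagent after 30 min at room temperature.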
An asterisk follows results filed as active; ? = inconclusive; / = no result given; [ ] = another dose, or the depositor's remark. Calls come from the whole dose curve; as a rule, active = well fitted curve in the direction sought with a large enough effect; inconclusive = small, poorly fitted or top-dose-only effect, or another doubt; inactive = no such curve, though single readings can be large; an effect the other way counts as inactive or inconclusive. Potency is the fitted concentration of half-maximal effect.

SMILES	SMN2 splice up	Rab9 prom act	NPC1 promoter act	FLuc modulator	ELG1 genotox
COc1ccccc1OCCNC(=O)Nc1ccc(Br)cc1	10.5%	-2.1%	0.3%	2.4%	-3.4%
C=CCC(Nc1ccc(OC)cc1)(C(=O)OCC)c1ccccc1 (stereo not drawn)	8.9%	/	/	/	/
COc1ccc(-c2cc(C(=O)OC3CCOC3=O)c3ccccc3n2)cc1OC (stereo not drawn)	-3.5%	-2.5%	8.7%	13.5µM*	4.1%
COc1cc2nc(NCc3ccccc3)n3nc(-c4ccccc4)nc3c2cc1OC	8.4%	/	/	0.1%	/
COc1cccc2sc(NNC(=O)COc3ccccc3)nc12	5.0%	-0.6%	3.7%	-0.9%	-2.1%
Cc1ccc(C(=O)O/N=C(\N)c2ccc(Br)cc2)cc1	10.0%	28.9%	28.1%	2.39µM*	12.6µM*
Cc1ccc(C(=O)c2cc3ccccc3o2)cc1	?	2.24µM*	2µM*	2.13µM*	?
C=CCC(C)(O)CCc1ccccc1 (stereo not drawn)	13.0%	/	/	/	/
Cc1ccc2nc(NC(=O)c3cccc(-c4cc5ccccc5oc4=O)c3)sc2c1	0.2%	?	?	21.3µM*	?
CCOC(=O)CSCc1nc(-c2ccc(Cl)cc2)oc1C	-18.6%	-8.0%	2.1%	16.9µM*	2.8%
CC(=Nc1ccc(O)cc1)c1sc2ccccc2c1O	10µM*	1.12µM*	1.78µM*	2.39µM*	4.61µM*
Cc1ccc(-n2c(=O)c3c(cnn3C)n(CC(=O)Nc3cccc(C)c3)c2=O)cc1	2.7%	/	/	-11.8%	/
CCc1ccc(C(=O)c2cn(CC(=O)NCCc3ccccc3)c3nc(C)ccc3c2=O)cc1	/	/	/	-4.6%	/
Cc1sc2nc3n(c(=O)c2c1C)Cc1ccccc1-3	14.1µM*	?	25.8%	3.79µM*	?
CCOc1ccc(-c2cc3c(=O)n(Cc4nc(-c5cccc(OC)c5OC)oc4C)ccn3n2)cc1Cl	-0.2%	/	/	-3.7%	/
COc1cc(OC)c(NC2(c3ccccc3)C(=O)c3ccccc3C2=O)cc1Cl	/	/	/	0.1%	/
CCc1ccc(-c2ccc(C(=O)C(F)(F)F)[nH]2)cc1	?	1.12µM*	2µM*	2.13µM*	?
CCOc1ccc(NC(=O)CC2C(=O)OCCN2CC)cc1 (stereo not drawn)	-16.6%	/	/	-5.2%	/
NNC(=O)c1ccc(CSc2cccc3cccnc23)cc1	-2.8%	-0.2%	1.1%	?	0.7%
O=C(NCC1CCCO1)c1ccc2[nH]c3c(c2c1)CCCC3 (stereo not drawn)	/	26.5%	4.6%	21.3µM*	12.2%
C[C@@H](CN(C)C[C@H]1C(=O)O[C@@H]2C[C@@]3(C)CCC[C@]4(CO4)C3CC21)[C@H](O)c1ccccc1 (stereo partly drawn)	0.0%	/	/	/	/
COc1ccc(NC(=O)Nc2nnc(-c3ccccc3F)s2)cc1	13.6%	2.82µM*	?	-3.4%	1.1%
CCC(=O)OCC(=O)c1cc(C)n(-c2ccc(Br)cc2)c1C	-28.1%	-2.5%	-5.0%	4.26µM*	-4.3%
CC(=O)c1cccc(NC(=O)[C@H](Cc2ccccc2)N2Cc3ccccc3C2=O)c1	3.6%	/	/	-9.3%	/
Cc1nc2nc(-c3cccnc3)[nH]n2c(=O)c1C	-12.5%	-2.4%	2.0%	?	14.2%
SMILES	SMN2 splice up	Rab9 prom act	NPC1 promoter act	FLuc modulator	ELG1 genotox
CN(C)c1ccc(NC(=O)c2ccc3nc[nH]c3c2)cc1	/	?	?	13.5µM*	?
CN(Cc1nc(-c2cccc(Cl)c2)no1)C1CCOCC1	/	2µM*	?	?	?
CN(C)c1ccc(/C=N/OC(=O)Nc2ccccc2Cl)cc1	/	29.3%	4.7%	23.9µM*	9.6%
CCn1ccc2cc(S(=O)(=O)N3CCC(C(=O)NCc4ccc(OC(C)C)cc4)CC3)ccc21	/	/	/	-8.6%	/
O=C(CSCC(=O)OCC(=O)c1ccc(Br)cc1)Nc1ccc(Br)cc1	-5.9%	-7.5%	-5.3%	16.9µM*	2.3%
Cc1ccc(C)c(NC(=O)Cn2c(=O)n(Cc3ccc4c(c3)OCO4)c(=O)c3oc4ccccc4c32)c1	/	/	/	-0.7%	/
CCc1ccc(NC(=O)COc2ccc(F)cc2C(=O)c2cnn(-c3ccccc3)c2)cc1	/	?	13.3%	10.7µM*	14.3%
CC(C)C[C@H](NC(=O)[C@H](CCC(N)=O)NC(=O)[C@H](CCCCN)NC(=O)[C@H](CCC(N)=O)NC(=O)[C@@H](N)CCC(=O)O)C(=O)N[C@@H](CCC(N)=O)C(=O)O	3.1%	/	/	/	/
Cc1ccc(OC(=O)c2ccc([N+](=O)[O-])cc2Cl)cn1	/	-6.0%[1.84 µM]	-4.0%	12µM*	0.5%
CC1(C)CC(=O)C(N=Nc2ccc(F)cc2)=C(O)C1	/	21.4%	-1.0%	15.1µM*	?
O=C(c1cccc([N+](=O)[O-])c1)c1cc2ccccc2o1	-14.7%	16.6%	9.3%	?	-1.5%
CC(=O)c1cc(C#N)c(SCc2ccncc2)nc1C	/	8.0%	1.1%	-2.0%	-4.3%
Cn1c(CN2CCOCC2)nnc1SCC(=O)Nc1ccc2c(c1)OCCO2	8.91µM*	-2.7%	15.9%	1.3%	6.7%
CCn1c(Cc2ccccc2)nnc1SCC(=O)Nc1nc(C)c(C)s1	4.7%	1.9%	2.2%	-1.3%	-2.9%
CC(C)c1ccc(/C=C2\SC(=O)N(CC(=O)NCCCn3ccnc3)C2=O)cc1	/	3.55µM*	?	0.601µM*	?
O=c1[nH]ncc(N/N=C/c2ccccc2)c1Cl	-1.9%	-7.9%	-1.4%	2.3%	?
CCN1CCN(Cc2ccc(NC(=O)c3cc(NC(=O)c4ccc5n[nH]nc5c4)cc(OC)c3)cc2C(F)(F)F)CC1	/	-2.8%	-6.8%	2.69µM*	3.3%
COC(=O)C(C)Sc1ncnc2c1nnn2-c1ccc(F)cc1 (stereo not drawn)	-2.2%	29.4%	?	8.49µM*	?
Cc1[nH]c2ccccc2c1-c1cc(-c2cc(-c3c(C)[nH]c4ccccc34)nc(N)n2)nc(N)n1	-3.1%[9.22 µM]	/	/	/	/
CCc1ccc(NC(=O)N(Cc2c[nH]c3ccccc23)C2CCCCCC2)cc1	5.01µM*	/	/	-7.1%	/
O=C(NC(=S)Nc1ccccc1N1CCCCC1)c1ccco1	-9.9%	-0.3%	-2.8%	-3.1%	-3.4%
O=[N+]([O-])c1cccc(-c2nnc(-c3ccc4c(c3)OCO4)o2)c1	11.2µM*	2.24µM*	2.51µM*	2.69µM*	?
COC(=O)[C@@]1(Cc2ccc(F)cc2)[C@H]2c3cc(C(=O)N(C)C)n(Cc4cccc5ccccc45)c3C[C@H]2CN1C(=O)c1ccccc1	-18.8%	/	/	/	/
CCOC(=O)C1=C(O)c2ccccc2C(=O)/C1=C\c1ccc(C)cc1	-34.0%	13.7%	0.5%	6.75µM*	6.8%
O=C(NCc1ccccc1Cl)c1ccc(CS(=O)(=O)c2ccc(Br)cc2)o1	-34.4%	/	/	-6.9%	/
SMILES	SMN2 splice up	Rab9 prom act	NPC1 promoter act	FLuc modulator	ELG1 genotox
COc1cccc(C(=O)COC(=O)CCCC(=O)NC2CCCCC2)c1	/	-0.3%	-2.8%	26.9µM*	-0.8%
COc1ccccc1OCCNC(=O)c1ccc(Br)cc1	/	-0.4%[1.84 µM]	?	23.9µM*	?
CCOC(=O)C1CCCN(c2nc3c(S(=O)(=O)c4ccc(Br)cc4)nnn3c3ccsc23)C1 (stereo not drawn)	/	/	/	0.5%	/
N#Cc1c(NC(=O)CSc2ncn[nH]2)sc2c1CCCC2	-62.1%	-6.8%	-10.6%	8.49µM*	1.1%
CCCn1c(-c2ccc(F)cc2)nc2c(NCCN(C(C)C)C(C)C)nc(C)nc21	-9.8%	/	/	/	/
COc1cccc2cc(-c3nnc(-c4ccc(Cl)cc4)o3)c(=O)oc12	-0.5%	/	/	1.69µM*	/
